PubChem BioAssay AID779 (Sanford-Burnham Center for Chemical Genomics, 2007)
Unmarked numbers belong to inactive results. The rule behind the calls is not given here.

assay: placental alkaline phosphatase inhibitors, dose response, counter-screen, biochemical, colorimetric (AID 779); details: PLAP counter-screen, colorimetric OD read-out

Structure (SMILES) | IC50
O=C(Nc1cccc2c1CCCC2)c1cc([N+](=O)[O-])ccc1Cl | > 50 µM
CCCCCn1nc(-c2ccccc2)c2nc3ccccc3nc21 | > 50 µM
CC1(C)CCCN(C(=O)c2coc(=O)c(Br)c2)C1 | > 50 µM
CC(C)C(C(=O)O)N1C(=O)/C(=C/C=C/c2ccco2)SC1=S (configuration not stated) | > 50 µM
CC1CCCN(c2nc3ccccc3nc2C(C#N)C(=O)OC2CCCCC2)C1 (configuration not stated) | > 50 µM
CCCCN(CCCC)C1=Nc2ccccc2N/C1=C(/C#N)C(=O)OCC | > 50 µM
CC(C)(C)C(=O)c1sc2nc(-c3cccs3)cc(C(F)(F)F)c2c1N | > 50 µM
Cc1nn(-c2ccccc2)c2c1C(c1cccnc1)N1C=C(S(=O)(=O)N3CCCCC3)C=CC1=N2 (configuration not stated) | > 50 µM
O=[N+]([O-])c1ccc(N2N=C(c3ccco3)CC2c2ccccc2)cc1 (configuration not stated) | > 50 µM
CCCCCCOC(=O)C(C#N)c1nc2ccccc2nc1N1CCN(CC)CC1 (configuration not stated) | > 50 µM
O=C(Nc1cccc2ccccc12)/C(=C/c1ccc([N+](=O)[O-])cc1)NC(=O)c1ccccc1 | > 50 µM
CC(C(=O)O)N1C(=O)/C(=C/C=C/c2ccco2)SC1=S (configuration not stated) | > 50 µM
CSc1nc(NCCOCCO)c2sc3nc(-c4ccco4)c4c(c3c2n1)CCC4 | > 50 µM
Cc1occc1-c1nnc(SCC(=O)Nc2ccccc2-c2ccccc2)n1C | > 50 µM
Cc1nc(C)c(C(=O)Nc2nc3c(C)cccc3s2)o1 | > 50 µM
COc1cc(/C=C2\SC(=S)N(Nc3ccccc3)C2=O)cc(OC)c1OC | > 50 µM

Structure (SMILES) | IC50
CCOC(=O)N1CCN(C(=O)CSc2nnc(-c3c[nH]c4ccccc34)n2CCOC)CC1 | > 50 µM
c1ccc(-c2cn3nc(-c4ccccc4)c(-c4ccccc4)nc3n2)cc1 | > 50 µM
CCOc1ccc(S(=O)(=O)N(CC(=O)N/N=C/c2ccc(-c3ccc([N+](=O)[O-])cc3)o2)c2ccccc2)cc1 | > 50 µM
Cc1ccc(CNC(=O)CN2CCC(C(N)=O)CC2)cc1 | > 50 µM
CCN(CCCNC(=O)CN(C)S(=O)(=O)c1cccc2nsnc12)c1cccc(C)c1 | > 50 µM
Cc1ccc(C2=N/C(=C\c3cccs3)C(=O)N2Nc2ccccc2)cc1 | > 50 µM
CCn1c(COc2ccccc2C)nnc1SCC(=O)Nc1cc(C)on1 | > 50 µM
Oc1ccc(-c2cn3c(n2)SCC3)cc1O | > 50 µM
COC(=O)Sc1nnc(-c2ccc(Br)cc2)o1 | > 50 µM
COc1ccc(/C=c2\sc3nc(-c4ccccc4)c(-c4ccccc4)n3c2=O)cc1OC | > 50 µM
O=C(/C=C/c1ccccc1)c1cc(Br)ccc(=O)c1O | > 50 µM
CCNc1ccc(Br)cc(C(=O)/C=C/c2ccc3c(c2)OCO3)c1=O | > 50 µM
N#Cc1sc2nc(-c3cccs3)cc(-c3ccccc3)c2c1N | > 50 µM
Oc1c(N=Nc2ccccn2)ccc2ccccc12 | > 50 µM
O=C(O)c1ccccc1C(=O)NNc1ccc(F)cc1 | > 50 µM
Cc1ccc2cc(C=C(C#N)C#N)c(N3CCCCC3)nc2c1 | > 50 µM
